According to PubChem BioAssay AID651947 (Broad Institute, 2012):
Potency and affinity values are given separately. Records with an inconclusive call do not appear. Values without a mark were called inactive.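 The calls were made as follows: active = luminescence drop in HepG2 cells whose fitted half-effect dose is at most twice the top valid dose; inconclusive = flat curve with 30 to 70% signal loss, or unreliable fit; inactive = the rest.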

Assay: HepG2 hepatoma cell viability loss – plate reader, dry powder, cytotoxicity control, dose response (AID 651947)
Conditions: ATP luminescence (CellTiter-Glo), 48 h, hits give low values; at 26 µM unless noted

SMILES	max activity
Clc1ccc(-c2nnc(SCc3ccccc3)o2)cc1	-50.8%
c1ccc(CSc2nnc(-c3ccccc3)o2)cc1	-12.1% [at 1.6 µM]
COc1ccc(CSc2nnc(-c3ccccc3)o2)cc1	-24.9% [at 0.195 µM]
